Rv3671c inh = Rv3671c serine protease inhibitors, primary screen, biochemical, fluorescence polarization, M. tuberculosis H37Rv | hit rate 0.048% among 320,000 | inhibition, % at 5.96 µM | AID 2606, 2010 | P9WHR9; in the data active = inhibition above about 38%;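 note: extracellular domain of Rv3671c used as enzyme; 0% = enzyme with DMSO and 100% = no enzyme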
Mtb FBA inh = Mtb FBA enzyme inhibitors, primary screen, biochemical, fluorescence, strain H37Rv. purified M. tuberculosis FBA, fluorescence read-out. hit rate 2.3% among 360,000. inhibition, % at 1 µM. Fructose-bisphosphate aldolase (Mycobacterium tuberculosis (strain ATCC 25618 / H37Rv)), …; in the data active = inhibition above about 27%;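 note: 0% = vehicle and 100% = reference inhibitor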
Mtb UGM inh = M. tuberculosis UGM enzyme inhibitors, primary screen, biochemical, fluorescence polarization, single point | UDP-galactopyranose mutase (Mycobacterium tuberculosis (strain ATCC 25618 / H37Rv)), … | purified UGM, fluorescence polarization probe displacement | inhibition, % at 10 µM | hit rate 0.06% among 320,000 | AID 504406, 2011; in the data active = inhibition above about 10%, passing the limit was not always enough
Target sequence (P9WIQ1 whole entry, looked up): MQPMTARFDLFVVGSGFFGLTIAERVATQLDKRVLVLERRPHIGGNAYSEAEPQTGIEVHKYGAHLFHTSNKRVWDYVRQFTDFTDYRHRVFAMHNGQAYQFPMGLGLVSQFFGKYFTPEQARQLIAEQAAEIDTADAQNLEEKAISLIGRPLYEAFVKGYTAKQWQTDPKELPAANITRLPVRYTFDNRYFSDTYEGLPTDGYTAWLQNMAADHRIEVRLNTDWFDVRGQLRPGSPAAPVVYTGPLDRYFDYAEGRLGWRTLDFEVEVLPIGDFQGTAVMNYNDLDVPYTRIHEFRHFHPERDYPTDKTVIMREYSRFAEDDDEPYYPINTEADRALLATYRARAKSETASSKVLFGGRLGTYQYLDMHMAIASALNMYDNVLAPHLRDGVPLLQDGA
GDH-TPI counter = GDH-TPI coupling enzyme inhibitors, primary screen, artefact control for M. tuberculosis FBA inhibitor project, biochemical, absorbance, full deck; GDH-TPI coupled enzyme counterscreen, NADH absorbance; AID 588335, 2011; inhibition, % at 4.8 µM; hit rate 1.2% among 360,000; in the data active = inhibition above about 30%;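 note: 0% = DMSO wells and 100% = wells lacking the enzyme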
Mtb bLac sens = beta-lactam sensitization of Mtb H37Rv, H37Rv. hit rate 0.27% among 330,000. AID 434955, 2010. M. tuberculosis H37Rv growth with meropenem, percent inhibition. inhibition, % at 25 µM; call rule not given here;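 note: growth measured after seven days incubation then overnight dye step; 0% = bacteria only wells and 100% = bacteria with antibiotic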
Starred values were filed as active, the others as inactive; x = no result given; + = active, no number. Shown are actives, neighbours in structure and some others; about 3.5% of the full set was active somewhere.

SMILES | Rv3671c inh | Mtb FBA inh | Mtb UGM inh | GDH-TPI counter | Mtb bLac sens
Cc1ccc(-n2nc(C)c3c(C)c(CCC(=O)NC(C)c4ccccc4)c(C)nc32)cc1 (configuration not stated) | 4 | 3 | -1 | 7 | -3
COc1ccc(N(CC(=O)NCC2CCCO2)S(=O)(=O)c2ccccc2)cc1OC (configuration not stated) | -3 | 2 | 2 | -4 | -7
O=C(NCC1CCCO1)c1cc2ccccc2[nH]1 (configuration not stated) | 12 | 14 | 0 | 5 | -11
CC(=NNC(=O)c1ccncc1)c1ccc(O)cc1O | x | -1 | x | 41* | x
CCN1CCN(c2nc3ccccc3n3cnnc23)CC1 | -13 | -2 | 1 | 32* | -1
COc1cc(/C=N/Nc2cc(C)nc(NS(=O)(=O)c3ccc(C)cc3)n2)ccc1O | x | -1 | x | 54* | x
CCCCC(=O)Nc1ccc(C(=O)NNC(=S)NC(=O)c2ccccc2[N+](=O)[O-])cc1 | 3 | 0 | 1 | 38* | 0
CN(C)C(=O)CCc1ccc2c3c([nH]c2c1)[C@]1(C)[C@@H](C(=O)N2CCCCC2)C[C@H](CC(=O)NCCCn2ccnc2)C(=O)N1CC3 | x | 2 | x | -3 | x
CC(NC(=O)c1ccccc1N)c1ccccc1 (configuration not stated) | -5 | 47* | -1 | -5 | 5
CCN(C(=O)COC(=O)c1cc(-c2ccc(C)o2)nc2ccccc12)C1CCS(=O)(=O)C1 (configuration not stated) | 1 | 3 | -1 | 10 | -2
CC1CCCN(C(=O)COC(=O)Cn2cnc3ccccc32)C1 (configuration not stated) | 2 | 5 | 1 | 6 | -5
COc1ccc(CC(=O)N/N=C/c2ccc(-c3ccc(F)cc3)o2)cc1OC | -3 | 0 | 5 | 45* | 60
C(=N\n1cncn1)/c1ccc(N2CCOCC2)cc1 | -6 | -3 | -1 | 46* | -1
Cc1cc(-c2nc3ncccc3o2)ccc1N | 5 | + | 1 | 45* | -10
CC(C(=O)NN)c1ccc([N+](=O)[O-])cc1 (configuration not stated) | -1 | 2 | -4 | 6 | -3
COc1ccc2cc3cc(C(=O)N4CCCC(C)C4)oc3nc2c1 (configuration not stated) | -12 | 14 | 0 | 18 | 3
Cc1nnc(N/N=C/c2ccc(O)c([N+](=O)[O-])c2)[nH]c1=O | -8 | -3 | 0 | 47* | 20
Nc1c(C(=O)OC2CCCCC2)c2nc3ccccc3nc2n1CC1CCCO1 (configuration not stated) | -12 | 149* | 2 | 18 | 17
Cc1ccc(CN2CC(C(=O)Nc3ccc(C)c(S(=O)(=O)N4CCCCC4)c3)CC2=O)cc1 (configuration not stated) | x | 3 | x | 7 | x
Cc1cccc(/C=N\Nc2cn[nH]c(=O)c2Cl)c1 | -5 | -3 | 3 | 44* | 63
CN=C1c2cc3c(Br)c(OC)ccc3n2CCN1C | -2 | 0 | 1 | 32* | 35
CCOC(=O)Cc1cc(=O)n2[nH]c(C(C)(C)C)cc2n1 | 1 | 6 | -2 | -6 | 0
O=S(=O)(Nc1nc2ccccc2nc1Cl)c1ccc(Br)cc1 | -1 | 7 | 1 | 12 | 11
CNc1cncc(-c2ccc(O)cc2C)n1 | x | 13 | x | 9 | x
Cc1ccc(CNc2cnccn2)cc1 | -6 | 74* | -1 | 6 | -3
SMILES | Rv3671c inh | Mtb FBA inh | Mtb UGM inh | GDH-TPI counter | Mtb bLac sens
COc1ccc(C2C=C(C)Nc3nc(SC)nn32)cc1 (configuration not stated) | 1 | 149* | 0 | 20 | -7
Cc1cc(NCCOCCO)n2c(nc3ccccc32)c1C#N | -9 | + | 1 | 11 | -3
CCn1cc(/C=C(\NC(=O)c2ccccc2)C(=O)NCCCn2ccnc2)c2ccccc21 | x | 0 | x | 45* | x
CCN(CC)Cc1c[nH]c2c(C(=O)OC)cccc12 | -7 | 67* | x | 20 | 9
CC(=O)N1CC=C2C(C#N)=C(N)C(C#N)(C#N)[C@H](c3ccoc3)[C@H]2C1 | 2 | 13 | 3 | 12 | 5
CC1=N/C(=C\c2ccc(OC(C)C)cc2)C(=O)N1c1ccc(C(=O)O)cc1 | -13 | 1 | -2 | 33* | 40
CCOC(=O)Cc1cc(=O)[nH]c(/N=C(\N)Nc2ccc(C)c(C)c2)n1 | 7 | -1 | -2 | -6 | 1
CCN(CC)c1ccc2cc(NC(=O)CCC(=O)O)c(=O)oc2c1 | 7 | 31* | 3 | 10 | -3
C=CCc1c(C)nc(SC)nc1Nc1ccc(C(C)=O)cc1 | -12 | -3 | 2 | 48* | 99
COc1cc(/C=N/NC(=O)C2C3CCCCC32C)cc(Br)c1O (configuration not stated) | 4 | 14 | 3 | 51* | 14
Cc1ccc(-c2nc3ccccc3[nH]2)cn1 | 10 | 5 | -2 | 6 | -1
NC(=S)N/N=C1\CC(c2ccc3c(c2)OCCCO3)Oc2ccc(F)cc21 (configuration not stated) | -9 | 0 | 0 | 45* | -14
Cc1cccc2cc(CNCc3ccccc3)c(Cl)nc12 | 3 | 0 | 1 | -6 | -4
Cn1cc(-c2nnc(-c3ccccc3)o2)c2ccccc21 | 0 | 173* | -2 | 15 | 24
COc1ccc(-c2cc(=O)oc3cc(OCc4nn[nH]n4)ccc23)cc1 | -2 | 2 | -1 | 36* | -3
O=C(Oc1ccc2ccc(=O)oc2c1)c1ccc([N+](=O)[O-])cc1 | 1 | 183* | 2 | -2 | 1
Cc1ccc(S(=O)(=O)N(C)C)cc1NC(=O)c1cc(-c2ccco2)nc2ccccc12 | -5 | 45* | -1 | 10 | -4
CCN(CC(=O)NCc1ccc(Cl)cc1)C(=O)/C=C/c1cc(OC)c(OC)c(OC)c1 | 4 | 16 | 2 | 12 | 3
COc1ccc2c(Cl)c(C(=O)NCCc3ccc(S(N)(=O)=O)cc3)sc2c1 | -16 | 1 | -1 | 16 | -3
COc1ccc([C@H]2C[C@@H](O)[C@H](n3cc(-c4ccc(F)cc4)nn3)CN2CC2CCCCC2)cc1 | x | 0 | x | 9 | x
O=C1CC(c2ccccc2)CC(O)=C1C=NCC1CCCO1 (configuration not stated) | -17 | 1 | 0 | 11 | -3
COc1ccc(COc2ccc3ccc(=O)oc3c2)cc1 | 4 | 6 | -1 | 11 | 9
CCNc1nc(C)c2cc(Br)c(=O)n(CC)c2n1 | 4 | 156* | 3 | 40* | -5
O=C(N/N=C/c1ccc(-c2ccc(Br)cc2)o1)c1ccc2c(c1)OCO2 | -14 | 6 | -1 | 18 | 98
CCn1c(C)csc1=NC(=O)c1ccccc1 | -16 | -8 | 3 | 34* | 12
CC(=O)C(C)Oc1ccc2c3c(c(=O)oc2c1)CCCCC3 (configuration not stated) | 4 | 176* | 0 | 12 | 1
O=C(c1ccccc1)n1c(=S)nc2ccccn21 | -9 | -5 | -2 | 30 | -13
CCc1ccc(S(=O)(=O)N2CCN(c3ccccc3OC)CC2)cc1 | 4 | -6 | 1 | -3 | 6
O=C(CN1C(=O)NC2(CCCC2)C1=O)Nc1cc(C(F)(F)F)ccc1N1CCCCC1 | 4 | 5 | 0 | 13 | 3

High-throughput results from PubChem BioAssay.
